# Hits are enriched below; roughly 3.6% of the tested compounds scored in any of these assays.
# ERb SRC1 inh = inhibitors of ERβ-SRC1 coactivator interaction, primary screen, biochemical, TR-FRET, ERβ LBD, SRC-1 peptide; TR-FRET ER-beta LBD / SRC1-Cy5 peptide binding; receptor agonist-loaded with 1 µM estradiol; inhibition, % at 25.6 µM; 86,000 tested, 1.3% active; AID 633, 2007;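 active = compounds whose percent inhibition of the receptor-coactivator binding signal exceeds about 50% in the single-dose screen, limit read from the data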
# ERa coact pot = enhancers of ERα–SRC-1 coactivator binding, primary screen, biochemical, TR-FRET, ERα LBD, low estradiol | coactivator binding (% of control), % at 25.6 µM | 86,000 tested, 1.3% active | TR-FRET ERalpha-LBD/SRC-Cy5 coactivator binding, 2 h; 100 = basal binding, no effect | Estrogen receptor (Homo sapiens), P03372 | AID 639, 2007; in the data active = activity above about 200%;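 note: binding measured in presence of low estradiol as agonist stimulus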
# Target sequence (P03372 whole entry, looked up, the tested form may be a part): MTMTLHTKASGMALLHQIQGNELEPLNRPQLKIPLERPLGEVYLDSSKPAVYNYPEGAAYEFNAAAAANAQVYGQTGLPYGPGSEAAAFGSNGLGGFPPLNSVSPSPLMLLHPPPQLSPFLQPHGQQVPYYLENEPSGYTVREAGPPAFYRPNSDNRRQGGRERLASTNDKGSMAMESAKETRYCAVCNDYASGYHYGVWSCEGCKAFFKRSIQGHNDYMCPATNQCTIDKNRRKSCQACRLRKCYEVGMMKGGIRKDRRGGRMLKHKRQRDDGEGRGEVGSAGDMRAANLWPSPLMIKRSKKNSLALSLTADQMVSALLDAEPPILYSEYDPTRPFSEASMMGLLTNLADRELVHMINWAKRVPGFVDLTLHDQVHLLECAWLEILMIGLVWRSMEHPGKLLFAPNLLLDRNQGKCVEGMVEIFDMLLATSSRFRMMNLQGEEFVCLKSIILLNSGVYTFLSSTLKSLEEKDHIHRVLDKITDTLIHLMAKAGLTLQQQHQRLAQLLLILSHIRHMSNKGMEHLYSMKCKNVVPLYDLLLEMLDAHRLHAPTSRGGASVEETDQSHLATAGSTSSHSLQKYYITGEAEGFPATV
# Smad3 inh = Smad3/FoxH1 peptide binding inhibitors, primary screen, biochemical, TR-FRET. TR-FRET Smad3/Dy647-FoxH1 peptide binding, europium anti-His. 88,000 tested, 0.29% active. inhibition, % at 25 µM;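 active = compounds that reduce the energy-transfer binding signal between the protein and its labelled peptide by more than half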
# ERa coact inh = ERα–SRC-1 coactivator interaction inhibitors, primary screen, biochemical, TR-FRET, ERα LBD, estradiol-bound; Estrogen receptor (Homo sapiens), P03372; inhibition, % at 25.6 µM; 86,000 tested, 1.7% active; TR-FRET ER-alpha LBD / SRC-1 peptide; in the data active = inhibition above about 50%
# Candida biofilm = clotrimazole potentiators killing Candida biofilms, primary screen, with clotrimazole, Alamar Blue | C. albicans biofilm + clotrimazole | inhibition, % at 6 µM | 85,000 tested, 0.14% active | AID 834, 2007;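 active = inhibition above 20%; inactive = inhibition below 20%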;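 note: preformed 24 hr biofilms exposed to compound for 48 hr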
# Numbers stand for hits; . = inactive; / = not tested or not shown; [ ] = dose if it differs, or a comment.
SMILES,ERb SRC1 inh,ERa coact pot,Smad3 inh,ERa coact inh,Candida biofilm
Cc1ccc(N2CSC3=C(C#N)C(c4cccs4)CC(=O)N3C2)cc1 (centres undefined),.,.,.,.,.
O=[N+]([O-])c1cc(/C=N\Nc2nccs2)ccc1O,100.2[fluorescence artefact?],.,77.8,100.2[fluorescence artefact?],.
Cc1nn(CC(=O)NC(C)c2ccccc2)c(=O)c2ccccc12 (centres undefined),.,.,.,.,.
CCC1=NNc2cccc3c(OC)ccc1c23,100.5[fluorescence artefact?],.,65.5[fluorescence artefact?],99.1[fluorescence artefact?],.
CC(=O)O[C@@H]1CC[C@]2(C)C(=C[C@H]([C@@H]3C=C4C[C@@H](OC(C)=O)CC[C@]4(C)C4=C3[C@@H]3C[C@@H]5O[C@@]6(CC[C@H](C)CO6)[C@@H](C)[C@@H]5[C@@]3(C)CC4)C3=C2CC[C@@]2(C)[C@@H]4[C@@H](C)[C@]5(CC[C@H](C)CO5)O[C@@H]4C[C@H]32)C1,/,/,.,/,/
Cc1ccc2oc(=O)c3cc(C(=O)N4CCN(c5ncccn5)CC4)sc3c2c1,.,.,.,74[fluorescence artefact?],.
CC(=O)[C@@]1(N=Nc2ccc(S(N)(=O)=O)cc2)CCOC1=O,/,/,52,/,/
COc1cccc(C2C(C(C)=O)=C(O)C(=O)N2Cc2ccco2)c1 (centres undefined),.,.,.,58.2[fluorescence artefact?],.
CC1=C(C(N)=O)C(c2ccncc2)n2nc(-c3ccccc3Cl)nc2N1 (centres undefined),.,.,.,.,21
Cc1cccc2sc(NC(=O)Cn3cccc3)nc12,.,.,.,.,.
CCC(=O)Nc1nonc1-c1nc2ccccc2n1Cc1cccc2ccccc12,.,204[fluorescence artefact?],.,.,.
O=C(Cc1coc2cc3c(cc12)CCC3)OCc1cc(=O)n2c(n1)sc1ccccc12,72,.,.,76,.
O=c1cc(CN2CCN(c3ccccc3)CC2)c2c(ccc3ccccc32)o1,.,.,.,.,.
CC(=O)c1sc(NC(=O)c2ccco2)nc1-c1ccccc1,.,.,.,.,.
O=S(=O)(/N=C(\Sc1ccc(Cl)cc1)c1ccccc1)c1ccccc1,55.2[fluorescence artefact?],.,.,77.3,.
Cc1[nH]c(N)nc(=S)c1CCC(=O)O,/,/,.,/,/
C=CCn1c(=O)c(C#N)cc2c(=O)n3ccccc3nc21,56.9,.,.,55.5,.
Cc1ccc(-c2c(C(=O)N3CCOCC3)oc(=O)c3ccccc23)cc1,.,.,.,.,27
COC(=O)c1sccc1NC(=O)Cn1nnc(-c2ccc(C)cc2)n1,.,212,.,.,.
COc1ccc(Br)cc1CNC(=O)C1CCCN(c2nc3ccccc3o2)C1 (centres undefined),.,.,.,64,.
Cn1c(NC(=O)Cc2ccc(F)cc2)cc(=O)n(C)c1=O,.,.,.,.,.
Cc1ccc(C)c(S(=O)(=O)Nc2ccc3scnc3c2)c1,.,.,.,.,.
Cc1cc(C)c(Cn2c(=O)n(CCCC(=O)NCc3ccco3)c(=O)c3ccccc32)c(C)c1,.,.,.,.,.
COc1ccc(CC(=O)OCC(=O)Nc2ncc(Cl)cc2Cl)cc1,.,.,.,51.7[fluorescence artefact?],.
CCN1CCN(c2cc(C)c3cc(NC(=O)c4cccnc4Cl)ccc3n2)CC1,.,.,.,.,.
SMILES,ERb SRC1 inh,ERa coact pot,Smad3 inh,ERa coact inh,Candida biofilm
O=C1CC(C(F)(F)C(F)(F)C(F)(F)C(F)F)=Nc2ccccc2N1,.,.,.,.,.
O=C(NCc1ccco1)C(c1cccs1)N(C(=O)C1COc2ccccc2O1)c1cccc(O)c1 (centres undefined),.,.,.,.,.
O=C(OCCN1C(=O)c2ccccc2C1=O)c1ccco1,.,.,.,.,.
Cc1ccccc1NC(=S)NN1CCN(C)CC1,.,.,.,.,.
CCCCC(CC)Cn1c2nc3ccccc3nc2c2c(=N)oc(C)nc21 (centres undefined),.,267.1[fluorescence artefact?],.,.,.
COc1ccc(OCC(=O)OCCN2C(=O)c3ccccc3C2=O)cc1,.,.,.,59[fluorescence artefact?],.
O=C(O)c1cccc(S(=O)(=O)Nc2ccc3oc(=O)sc3c2)c1,52[fluorescence artefact?],.,.,.,.
CCOC(=O)C1CCCN(S(=O)(=O)c2ccc(OC)cc2)C1 (centres undefined),.,.,.,.,.
N#Cc1cc2c(nc1SCC(=O)Nc1sc3c(c1C#N)CCC3)CCC2,.,.,.,.,.
CN1C(=O)CS(=O)c2ccc(C(=O)NCCC3=CCCCC3)cc21 (centres undefined),.,.,.,.,21
